Measurements from ChEMBL document CHEMBL3988442, “University of Dundee, Small-Polar-MMV Screening Library” (2021).
In all, about 48,000 compounds went through this assay and about 13,000 (27%) showed an effect of 50% or more. The list shows a part of the results.

The molecules below were run on Wolbachia pipientis (assay: Anti-Wolbachia Cell-Based Screen). Conditions: 5 µM.
Assay type: functional
Parameters: scale not given: in the data most compounds retested in dose-response had high values

SMILES | Percent Effect [%]
Cc1cc(N2CCCN3CCC[C@H]3C2)n2nc(C)c(C)c2n1 | 20.9
OCCCN(CCc1cccc(F)c1)C1CC1 | 110
Cc1ccccc1CC(=O)N1CCN(C2CCOC2=O)CC1 (stereo not drawn) | 5.646
COc1ccc2c(c1)C1(CCNCC1)CC2NC1CC1.Cl.Cl (stereo not drawn) | 123.6
COc1ccc(C2SCC(=O)Nc3ccsc32)cc1OC (stereo not drawn) | -3.857
c1cnc(N2CC[C@@H]3[C@@H]2CCN3Cc2cccs2)nc1 | -7.885
O=C(c1[nH]c2ccc(Cl)cc2c1Cl)N1CCC2(CC1)OCCO2 | -4.336
CCCSCC(=O)N1C[C@H]2CC[C@@H]1CN(Cc1cccnc1)C2 | -15.35
O=C(C1CCOCC1)N1C[C@H]2CC[C@@H]1CN(Cc1ccncc1)C2 | 9.375
O=C(N1CCCO1)[C@@]12CCO[C@@H]1CCN(Cc1cccnc1)C2.O=C(O)C(F)(F)F.O=C(O)C(F)(F)F | 92.31
Cc1cnn(CC(C)NCC(=O)NC2CCOCC2)c1 (stereo not drawn) | 1.556
CC[C@H]1CN2CC[C@H]1C[C@@H]2CNC(=O)Nc1ccccc1 | -4.877
COc1cccc(OCC(=O)N2CCCSCC2CN2CCOCC2)c1 (stereo not drawn) | 8.311
O=C(c1ccc2c(c1)OCO2)N1CCC(C(=O)O)(c2ccccc2)CC1 | 117.1
O=C(NCc1ccccn1)[C@]12COC[C@H]1CN(C1CCC1)C2.O=C(O)C(F)(F)F.O=C(O)C(F)(F)F | -13.49
O=C1Nc2ccccc2CC12CCN(CCO)C2 (stereo not drawn) | -5.884
O=C1CO[C@H]2CN(C3CCOCC3)C[C@H]2N1Cc1ccccn1 | -4.247
CC(Cn1cccn1)NCCS(=O)(=O)c1ccccc1 (stereo not drawn) | -1.056
CC(Cn1cncn1)NCc1ccc2nonc2c1 (stereo not drawn) | -26.41
O=C(O)C(F)(F)F.OCCN1CCOC2(CCCN(c3ncc(F)cn3)C2)C1 (stereo not drawn) | 13
CC[C@]12CN3C[C@](C)(CN(C1)C3c1[nH]c(=O)[nH]c(=O)c1C)C2=O (stereo partly drawn) | 105.1
CCC(CC)CN1CCC2(CCCN(c3ncccn3)C2)C1 (stereo not drawn) | -25.35
O=S(=O)(c1cccc(Cl)c1)N1C[C@@H]2CCN[C@@H]2C1 | -5.104
O=C(O)C(F)(F)F.c1cnc(NC[C@@H]2CCC[C@@H]3CN(Cc4cc[nH]n4)C[C@@H]32)nc1 | -8.539
Cc1ccc(C(=O)N2C[C@@H]3CCN(C(C)C)C[C@@H]3C2)cn1.O=C(O)C(F)(F)F | -22.14
Cn1nc(-c2cccs2)cc1[C@H]1CN2CC[C@H]1C[C@@H]2CNS(C)(=O)=O | -2.456
Cl.Cl.O=C(N[C@H]1CN[C@H]2CCCO[C@H]21)c1cccnc1 | -6.399

SMILES | Percent Effect [%]
Cc1noc(C)c1CN(C)C(=O)CN1CC(c2ccccc2)CC1=O (stereo not drawn) | -0.5183
Cc1ccc(CN2CCO[C@@H]3[C@@H](OCc4cccnc4)CC[C@@H]32)o1 | 103.6
CN1CCN(S(C)(=O)=O)Cc2cccnc21 | 126.5
O=C(O)C(F)(F)F.O=C(O)C(F)(F)F.O=C(O)C(F)(F)F.O=C1N(c2cccnc2)CCC12CCCN(Cc1cccnc1)C2 (stereo not drawn) | -3.646
Cn1cc(CN2CC[C@H]3CO[C@H](CNc4ncccn4)[C@H]3C2)cn1.O=C(O)C(F)(F)F.O=C(O)C(F)(F)F | -23.96
O=C(N[C@H]1CN(Cc2cccs2)[C@@H]2CCCO[C@H]12)c1cccnc1.O=C(O)C(F)(F)F.O=C(O)C(F)(F)F | -1.494
O=C(O)C(F)(F)F.c1cnc(N2CCOCC3(CN(Cc4cc[nH]n4)CCO3)C2)nc1 (stereo not drawn) | 10.86
Cc1ccccc1CNCC(O)c1ccc(OC(C)C)cc1 (stereo not drawn) | 14.53
CCN1CCCC12CCN(Cc1cccnc1OC)CC2.O=C(O)C(F)(F)F.O=C(O)C(F)(F)F | 9.255
Cl.Cl.c1cncc(COC[C@@H]2CCC[C@@]23CNCCO3)c1 | 86.08
CCn1ccnc1CN1CCCN(C(=O)Cc2ccc(F)cc2)CC1 | 115.9
COc1ccccc1CC(=O)N(CCN1CCOCC1)Cc1ccco1 | 0.5032
O=C(c1ccccc1)N1CCOC2CNCC[C@H]21 (stereo partly drawn) | 121.8
Cc1cc(O)nc(C2CCCNC2)n1.Cl (stereo not drawn) | 166.7
N#CC1(c2ccccc2)CCN(C(=O)CN2C(=O)CCNC2=O)CC1 | -11.36
c1ccc(CCN2CCOC3(CCc4ccccc43)C2)nc1 (stereo not drawn) | -3.634
CC(Cn1cccn1)NCc1csc2c1CCCC2 (stereo not drawn) | 12.25
Cc1cc(CN2C[C@@H]3COC[C@]3(COCC(=O)N(C)C)C2)no1 | 104.2
O=C(c1onc2ccccc12)N1CCC2(CCCNC2)C1 (stereo not drawn) | 102.5
O=C(O)C(F)(F)F.O=C(O)C(F)(F)F.O=S(=O)(C1CC1)N1CCC2(CCCN(Cc3ccccn3)C2)C1 (stereo not drawn) | 113.2
Cc1nc(CC(=O)N2CCCC[C@H](N(C)C)C2)cs1 | 105.8
O=C(Cc1ccccn1)N1C[C@H]2CN(Cc3ccccn3)C[C@H]2C1 | 97.89
COCc1cncc2c1CCN(Cc1cccnc1)C2 | 101.9
Cn1cc(C(=O)N2CC[C@@H]3[C@@H]2CCN3Cc2ccncc2)cn1.O=C(O)C(F)(F)F.O=C(O)C(F)(F)F | 8.346
C[C@H]1C[C@@H]2CCN(CC3CCOCC3)C[C@H]2O1 | -3.08
O=C(c1ccc2c(c1)COC2)N1CCC(Nc2ccccc2)CC1 | 5.047
